Records with an inconclusive call do not appear. Entries that show only a call come without a potency. The source made the active and inactive calls. Unless noted, calls follow the shape of the dose curve; as a rule, active = well fitted curve in the direction sought with a large enough effect in the repeat runs; inconclusive = weak or mixed curves; inactive = no such curve, though single readings can be large; an effect the other way counts as inactive or inconclusive.
Columns and labels:
[1] = qHTS assay to identify small molecule agonists of the peroxisome proliferator-activated receptor delta (PPARd) signaling pathway - cell viability counter screen (AID 743211); also: nearly all actives have a fitted effect of over 55% in size
Procedure, shortened: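 Read-out: CellTiter-Glo luminescence, 30 min RT, measured in the same wells as the beta-lactamase reporter. Cells: GeneBLAzer PPAR delta UAS-bla HEK293H, 3000 cells/well, compound exposure 17 h at 37C.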

[2] = molecular target: Peroxisome proliferator-activated receptor delta (Homo sapiens) (UniProt Q03181); assay: qHTS assay to identify small molecule agonists of the peroxisome proliferator-activated receptor delta (PPARd) signaling pathway (AID 743212; calls by dose curve)
Sequence of Peroxisome proliferator-activated receptor delta (Homo sapiens) (Q03181 whole entry, looked up): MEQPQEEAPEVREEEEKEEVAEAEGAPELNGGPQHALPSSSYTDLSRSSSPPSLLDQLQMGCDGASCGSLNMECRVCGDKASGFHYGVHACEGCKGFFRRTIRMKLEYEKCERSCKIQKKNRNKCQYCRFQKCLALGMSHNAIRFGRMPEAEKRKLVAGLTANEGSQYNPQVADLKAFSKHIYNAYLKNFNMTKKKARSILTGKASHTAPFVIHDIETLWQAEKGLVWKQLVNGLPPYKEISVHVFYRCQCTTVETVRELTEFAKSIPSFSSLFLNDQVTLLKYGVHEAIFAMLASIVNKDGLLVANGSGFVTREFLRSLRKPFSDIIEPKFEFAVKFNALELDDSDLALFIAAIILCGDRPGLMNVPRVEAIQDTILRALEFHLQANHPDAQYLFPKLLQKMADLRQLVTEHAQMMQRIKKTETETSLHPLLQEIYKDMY
Procedure, shortened: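 GeneBLAzer UAS-bla HEK293H cells carrying a PPARδ construct were exposed to compounds at 37 °C. Beta-lactamase activity was read by FRET fluorescence after 2 h at room temperature with LiveBLAzer B/G substrate.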

[3] = qHTS assay to identify small molecule antagonists of the peroxisome proliferator-activated receptor delta (PPARd) signaling pathway - cell viability counter screen (AID 743213); also: nearly all actives have a fitted effect of over 50% in size
Procedure, shortened: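 Agonist-stimulated (L165041, 300 nM final) HEK293H PPARd UAS-bla cells are exposed to compounds for 17 h at 37 C, and ATP-based luminescence (CellTiter-Glo) from the same wells reports cytotoxicity.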

[4] = molecular target: Bile acid receptor (Homo sapiens) (UniProt Q96RI1); assay: qHTS assay to identify small molecule antagonists of the farnesoid-X-receptor (FXR) signaling pathway (AID 743217; active = well fitted inhibition curve with a large enough effect in the signal ratio in the repeat runs, not every such curve was filed as active; the % refers to the signal ratio)
Sequence of Bile acid receptor (Homo sapiens) (Q96RI1 whole entry, looked up): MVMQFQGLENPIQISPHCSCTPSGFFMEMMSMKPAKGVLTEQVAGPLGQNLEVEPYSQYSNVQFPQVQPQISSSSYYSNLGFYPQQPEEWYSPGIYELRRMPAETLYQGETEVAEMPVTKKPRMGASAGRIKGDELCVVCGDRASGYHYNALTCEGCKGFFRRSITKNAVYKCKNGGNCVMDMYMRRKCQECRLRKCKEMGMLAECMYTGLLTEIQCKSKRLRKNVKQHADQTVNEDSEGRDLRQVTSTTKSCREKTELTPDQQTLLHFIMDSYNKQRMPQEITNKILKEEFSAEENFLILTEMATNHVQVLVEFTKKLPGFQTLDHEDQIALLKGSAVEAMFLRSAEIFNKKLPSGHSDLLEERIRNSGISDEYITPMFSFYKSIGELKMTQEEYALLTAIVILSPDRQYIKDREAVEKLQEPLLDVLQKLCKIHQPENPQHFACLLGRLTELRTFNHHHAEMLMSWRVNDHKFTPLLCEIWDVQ
Procedure, shortened: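 In this cell-based antagonist screen, inhibition of CDCA-driven (50 uM final) UAS-beta-lactamase expression in HEK 293T cells was measured by FRET fluorescence following 16 h compound exposure at 37 °C.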

[5] = molecular target: Bile acid receptor (Homo sapiens) (UniProt Q96RI1); assay: qHTS assay to identify small molecule agonists of the farnesoid-X-receptor (FXR) signaling pathway (AID 743220; active = well fitted activation curve with a large enough effect in the signal ratio in the repeat runs, not every such curve was filed as active; the % refers to the signal ratio)
Procedure, shortened: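 Beta-lactamase reporter under UAS control in GeneBLAzer FXR HEK 293T cells (5000/well) measured with LiveBLAzer FRET substrate after 2 h at room temperature. Compound exposure lasted 16 h at 37C.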

[6] = qHTS assay to identify small molecule antagonists of the farnesoid-X-receptor (FXR) signaling pathway - cell viability counter screen (AID 743221; active = well fitted cell-killing curve with a large enough effect in the repeat runs, not every such curve was filed as active; also: nearly all actives have a fitted effect of over 50% in size)
Procedure, shortened: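 HEK 293T FXR-bla cells, 5 h pre-incubation; compound + CDCA 50 uM final, 16 h, 37 C; beta-lactamase FRET read first, then CellTiter-Glo luminescence, 30 min RT.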

[7] = molecular target: Vitamin D3 receptor (Homo sapiens) (UniProt P11473); assay: qHTS assay to identify small molecule agonists of the vitamin D receptor (VDR) signaling pathway (AID 743222; calls by dose curve)
Sequence of Vitamin D3 receptor (Homo sapiens) (P11473 whole entry, looked up): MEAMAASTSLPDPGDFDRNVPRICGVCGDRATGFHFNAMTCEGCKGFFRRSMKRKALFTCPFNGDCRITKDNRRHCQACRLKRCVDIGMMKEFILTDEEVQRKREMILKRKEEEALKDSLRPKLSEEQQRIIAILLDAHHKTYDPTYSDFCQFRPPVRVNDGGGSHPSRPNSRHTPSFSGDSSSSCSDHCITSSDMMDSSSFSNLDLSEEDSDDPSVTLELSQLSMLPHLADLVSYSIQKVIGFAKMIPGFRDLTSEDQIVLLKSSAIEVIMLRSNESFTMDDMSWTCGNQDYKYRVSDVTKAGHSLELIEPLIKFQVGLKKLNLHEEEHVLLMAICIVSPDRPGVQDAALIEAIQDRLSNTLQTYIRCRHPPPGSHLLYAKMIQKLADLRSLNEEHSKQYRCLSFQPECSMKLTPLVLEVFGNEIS
Procedure, shortened: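 VDR-bla cells were seeded, left 4 h, treated with compounds in DMSO for 16 h, incubated 2 h at RT with B/G FRET substrate, and read for fluorescence.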

[8] = molecular target: Vitamin D3 receptor (Homo sapiens) (UniProt P11473); assay: qHTS assay to identify small molecule antagonists of the vitamin D receptor (VDR) signaling pathway (AID 743223; active = well fitted inhibition curve with a large enough effect in the signal ratio in the repeat runs, not every such curve was filed as active; the % refers to the signal ratio)
Procedure, shortened: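 Beta-lactamase reporter read-out: FRET substrate fluorescence after 2 h at room temperature, following 16 h exposure of VDR-bla cells to test compound plus 3 nM (final) 1alpha,25-dihydroxyvitamin D3 agonist at 37C.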

[9] = qHTS assay to identify small molecule agonists of the vitamin D receptor (VDR) signaling pathway - cell viability counter screen (AID 743224); also: nearly all actives have a fitted effect of over 50% in size; also: potency is read from the fitted curve at half-maximal effect
Procedure, shortened: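 Here cell health was gauged by luminescent ATP detection (CellTiter-Glo, 30 min RT) in VDR-bla cells that had been incubated with test compounds for 16 h at 37C and 5% CO2.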

[10] = qHTS assay to identify small molecule agonists of the NFkB signaling pathway (AID 1159509; active = well fitted curve in the direction sought with a large enough effect in the signal ratio in the repeat runs, not every such curve was filed as active; the % refers to the signal ratio; also: series mostly up to about 61 µM)
Procedure, shortened: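 ME-180 NFkB-bla, 2,000 cells/well, overnight plating; cpd pinned in DMSO, 5 h 37 C; B/G FRET substrate 1.5 h RT; ex 405, em 460/530 nm.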

[11] = qHTS assay to identify small molecule agonists of the endoplasmic reticulum stress response signaling pathway (AID 1159516; active = well fitted activation curve with a large enough effect in the signal ratio in the repeat runs, not every such curve was filed as active; the % refers to the signal ratio)
Procedure, shortened: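 Reporter HeLa cells (ESRE-beta-lactamase) underwent 5 hr compound incubation at 37 C and 5% CO2 in quantitative HTS format. Detection followed 2 hr of FRET substrate loading at room temperature.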

[12] = qHTS assay to identify small molecule agonists of the endoplasmic reticulum stress response signaling pathway - cell viability counter screen (AID 1159517; calls by dose curve;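 also: HeLa cells carrying an ER stress response element beta-lactamase reporter; series mostly up to about 61 µM; nearly all actives have a fitted effect of over 50% in size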)
Procedure, shortened: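 ESRE-bla HeLa cells, 1,500 per well, seeded overnight then treated with compounds for 5 hr at 37 C. After the beta-lactamase read, viability in the same wells is measured by CellTiter-Glo luminescence after 30 min at room temperature.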

[13] = qHTS assay to identify small molecule antagonists of the retinoid-related orphan receptor gamma (ROR-gamma) signaling pathway - cell viability counter screen (AID 1159520); also: nearly all actives have a fitted effect of over 50% in size
Procedure, shortened: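 Tet-on ROR gamma CHO cells were given compounds for 2 hr, then doxycycline hyclate at 1 uM final, and incubated 16 hr at 37 C. Viability was measured as ATP content by CellTiter-Glo luminescence.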

[14] = molecular target: Nuclear receptor ROR-gamma (Homo sapiens) (UniProt P51449); assay: qHTS assay to identify small molecule antagonists of the retinoid-related orphan receptor gamma (ROR-gamma) signaling pathway (AID 1159521)
Procedure, shortened: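 Luminescence readout (ONE-Glo, 30 min RT) after 16 h doxycycline induction; loss of signal scored as antagonism. CHO cells with TET-inducible RORγ and RORE-LUC reporter; compounds added 2 h before 1 uM final doxycycline.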

[15] = qHTS assay to identify small molecule agonists of the AP-1 signaling pathway - cell viability counter screen (AID 1159525; calls by dose curve; also: nearly all actives have a fitted effect of over 55% in size; also: potency is read from the fitted curve at half-maximal effect)
Procedure, shortened: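 AP-1-bla ME-180 cells in Opti-MEM with 0.5% dialyzed FBS, compound exposure 5 h at 37 C in 15-point titration. Viability read in the same wells as ATP content by CellTiter-Glo luminescence, normalised to tetra-n-octylammonium bromide and DMSO controls.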

[16] = qHTS assay to identify small molecule agonists of the AP-1 signaling pathway (AID 1159526; calls by dose curve)
[17] = molecular target: Peroxisome proliferator-activated receptor delta (Homo sapiens) (UniProt Q03181); assay: qHTS assay to identify small molecule antagonists of the peroxisome proliferator-activated receptor delta (PPARd) signaling pathway (AID 743215; active = well fitted inhibition curve with a large enough effect in the signal ratio in the repeat runs, not every such curve was filed as active; the % refers to the signal ratio; also: series mostly up to about 62 µM)
Procedure, shortened: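 With L165041 present at 300 nM final, compounds were incubated 17 h at 37 C on PPARd UAS-bla HEK293H cells. A FRET-based beta-lactamase substrate was then applied for 2 h at room temperature and fluorescence intensity recorded.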

[18] = qHTS assay to identify small molecule agonists of the farnesoid-X-receptor (FXR) signaling pathway - cell viability counter screen (AID 743218); also: nearly all actives have a fitted effect of over 45% in size
Procedure, shortened: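 After 16 h at 37 C with test compounds, FXR-bla HEK 293T cells were given LiveBLAzer B/G substrate for 2 h at RT and then CellTiter-Glo; luminescence was taken after 30 min.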

[19] = qHTS assay to identify small molecule antagonists of the vitamin D receptor (VDR) signaling pathway - cell viability counter screen (AID 743225); also: nearly all actives have a fitted effect of over 50% in size
Procedure, shortened: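 Viability counter screen run in the same wells as the beta-lactamase reporter assay: HEK 293T VDR-UAS-bla cells, 16 h compound exposure at 37C with 3 nM (final) 1-alpha,25-dihydroxyvitamin D3. CellTiter-Glo luminescence, 30 min, room temperature.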

Compound | Potency [1] | Potency [2] | Potency [3] | Potency [4] | Potency [5] | Potency [6] | Potency [7] | Potency [8] | Potency [9] | Potency [10] | Potency [11] | Potency [12] | Potency [13] | Potency [14] | Potency [15] | Potency [16] | Potency [17] | Potency [18] | Potency [19]
C=C1C[C@@]23CC[C@H]4[C@@](C)(CCC[C@@]4(C)C(=O)O[C@@H]4O[C@H](CO)[C@@H](O)[C@H](O)[C@H]4O)[C@@H]2CC[C@]1(O[C@@H]1O[C@H](CO)[C@@H](O)[C@H](O[C@@H]2O[C@H](CO)[C@@H](O)[C@H](O)[C@H]2O)[C@H]1O[C@@H]1O[C@H](CO)[C@@H](O)[C@H](O)[C@H]1O)C3 | inactive | inactive | inactive | inactive | inactive | inactive | inactive | inactive | inactive | inactive | inactive | inactive | inactive | inactive | inactive | inactive |  |  | 
CCC1(CO)COCOC1 | inactive | inactive |  |  |  | inactive |  |  |  | inactive | inactive | inactive | inactive | inactive | inactive | inactive | inactive | inactive | inactive
CC(=O)c1cc2ccccc2s1 | inactive | inactive | inactive | inactive | inactive | inactive |  | inactive | inactive | inactive | inactive | inactive | inactive | inactive | inactive | inactive |  | inactive | inactive
Cc1ccc(OC(=O)c2ccccc2O)cc1 | inactive | inactive | inactive |  |  | inactive | inactive | inactive |  | inactive | inactive | inactive | inactive | inactive | inactive | inactive |  | inactive | 
CCOC(=O)[C@H](CCc1ccccc1)N[C@@H](C)C(=O)N(CC(=O)O)C1Cc2ccccc2C1 |  |  |  |  |  |  | inactive | inactive | inactive | inactive | inactive | inactive | inactive | inactive | 19 µM (active) | inactive |  |  | inactive
COc1cc(N)c(Cl)cc1C(=O)NC1CCN(CCCOc2ccc(F)cc2)CC1OC (stereo unspecified) |  | inactive |  |  |  | inactive |  |  |  | inactive | inactive | inactive | inactive | inactive | inactive | inactive | inactive |  | inactive
C=C(C)CCCC(C)CCO (stereo unspecified) |  | inactive | inactive |  |  | inactive |  |  | inactive | inactive | inactive | inactive | inactive | inactive | inactive | inactive |  | inactive | 
CCCCCC#CC(=O)OC | inactive |  | inactive |  |  | inactive |  |  | inactive | inactive | inactive | inactive | inactive | inactive | inactive | inactive | inactive |  | inactive
Cc1cc(O)c(C)c(C)c1O | inactive | inactive | inactive |  |  | inactive |  |  | 29.8 µM (active) | inactive | inactive | inactive | inactive | inactive | inactive | inactive | inactive | inactive | 
